Only a selection was taken, and hits are over-represented in it overall.
CBX7 AlphaScr: CBX7 chromodomain binding inhibitors, primary screen, biochemical, AlphaScreen. AID 1224903, 2016. normalised signal (fraction of DMSO) (concentration not given with the values). 66,000 tested, 1.1% active. AlphaScreen His6-CBX7 / biotin-H3K27me3 peptide binding; active compounds read low; in the data active means normalised signal below about 0.5
Target sequence (O95931 whole entry, looked up): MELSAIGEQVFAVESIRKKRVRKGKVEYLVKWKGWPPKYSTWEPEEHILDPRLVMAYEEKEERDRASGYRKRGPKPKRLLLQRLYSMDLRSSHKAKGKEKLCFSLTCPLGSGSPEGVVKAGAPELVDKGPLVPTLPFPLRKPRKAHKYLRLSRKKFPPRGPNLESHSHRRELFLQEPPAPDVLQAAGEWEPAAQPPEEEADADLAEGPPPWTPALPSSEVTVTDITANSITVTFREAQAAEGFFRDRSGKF
The depositor's hits bear a star.

`COc1cccc(NC(=O)CN2C(=O)c3ccccc3S2(=O)=O)c1` gave CBX7 AlphaScr 1.2.
Screening COc1ccc(-c2nnc(NC(=O)c3ccc(S(=O)(=O)N(C)C4CCCCC4)cc3)o2)cc1 returned CBX7 AlphaScr 0.92.
`CCN(CC)S(=O)(=O)c1ccc2c(c1)N(CC(=O)N1CCc3ccccc31)C(=O)CO2` gave CBX7 AlphaScr 1.1.
Screening O=C(Nc1ccc2c(c1)OCO2)[C@H](CSCc1ccccc1)N1Cc2ccccc2C1=O returned CBX7 AlphaScr 0.71.
`CCn1cnc2cc(NCc3ccc(Br)cc3)ccc21` gave CBX7 AlphaScr 0.96.
O=C1CC(NCCN2CCOCC2)C(=O)N1c1ccc(Br)cc1 (stereo not drawn) was read as CBX7 AlphaScr 0.46*.
For CCN1CCN(c2ncc(C(=O)Nc3ccc(Oc4ccccc4)cc3)c3ccccc23)CC1 the results were CBX7 AlphaScr 1.1.
COc1ccc(Cl)cc1S(=O)(=O)N1CC(=O)N(CCc2ccccc2)C(=O)C1 was read as CBX7 AlphaScr 1.1.
Screening COc1ccc(NC2c3ccccc3C(=O)N2Cc2ccccc2)cc1Cl (stereo not drawn) returned CBX7 AlphaScr 0.99.
O=C(CCN1C(=O)c2cccnc2C1=O)Nc1cccc(F)c1 was read as CBX7 AlphaScr 0.44*.
`CSCC[C@@H](C(=O)Nc1cccc(F)c1)N1Cc2ccccc2C1=O` gave CBX7 AlphaScr 0.49*.
`COc1cc(OC)cc(-c2nc(-c3ccccc3)c(-c3ccc(F)cc3)[nH]2)c1` gave CBX7 AlphaScr 0.88.
`Cc1ccn2c(Nc3ccc(C(C)C)cc3)c(-c3ccsc3)nc2c1` gave CBX7 AlphaScr 1.
COC(=O)c1c[nH]n2c(NC3CCCCCC3)c(-c3cccc(C)c3)nc12 was read as CBX7 AlphaScr 0.44*.
`COc1ccc(C(=O)c2cn(Cc3ccc(Cl)cc3)c3ccccc3c2=O)cc1` gave CBX7 AlphaScr 0.62.
`COc1ccc(CN2C(=O)c3cccnc3C2O)cc1` (stereo not drawn) gave CBX7 AlphaScr 0.01*.
Screening O=C(COc1ccc(Cl)cc1)Nc1nc(-c2ccc(Oc3ccccc3)cc2)cs1 returned CBX7 AlphaScr 0.95.
`Cc1cc(C)n(-c2nc3ccccc3nc2Nc2ccc3c(c2)OCCO3)n1` gave CBX7 AlphaScr 1.9.
Screening COc1ccc(C(O)Cn2c(=N)n(CCCN(C)C)c3ccccc32)cc1 (stereo not drawn) returned CBX7 AlphaScr 0.95.
Cc1ccc(-c2csc(N3CCN(Cc4ccc5c(c4)OCO5)CC3)n2)cc1 was read as CBX7 AlphaScr 0.88.
`Cc1ccnc(Nc2nc(-c3ccc(C(C)C)cc3)cs2)c1` gave CBX7 AlphaScr 0.87.
Screening Cc1ccc(-c2noc(CCC(=O)NC(C)CCc3ccccc3)n2)cc1 (stereo not drawn) returned CBX7 AlphaScr 1.1.
`Cc1cc(N2CCC(C)CC2)nc2ccc(NC(=O)CCC(=O)NCCCOC(C)C)cc12` gave CBX7 AlphaScr 1.
`COc1ccc(-c2n[nH]c(C)c2-c2ccc3c(c2)OCCCO3)c(O)c1` gave CBX7 AlphaScr 0.45*.
`Cc1ccc2nc(-c3ccncc3)c(Nc3ccc4c(c3)OCO4)n2c1` gave CBX7 AlphaScr 0.86.
For COc1cc(OC)c(NC(=O)CCc2nc(-c3ccccc3F)no2)cc1Cl the results were CBX7 AlphaScr 0.98.
`CCOc1ccc2nc(SCC(=O)Nc3ccc(OC(F)(F)F)cc3)[nH]c2c1` gave CBX7 AlphaScr 1.2.
Screening CCOc1ccc(CCNC(=O)CSc2nc3ncccc3[nH]2)cc1OCC returned CBX7 AlphaScr 0.96.
Screening COc1ccc2cc(CCNC(=O)c3cccc(C)c3)c(=O)[nH]c2c1 returned CBX7 AlphaScr 1.1.
`COc1ccc(NC(=O)CSc2nnc(Cc3c[nH]c4ccccc34)n2Cc2ccccc2)cc1` gave CBX7 AlphaScr 0.8.
For Cc1ccc(CN2C(=O)N(c3ccc(F)cc3)C(=O)C2CC(=O)Nc2ccc(F)cc2)cc1 (stereo not drawn) the results were CBX7 AlphaScr 1.
N#Cc1c(-c2ccc(F)cc2)c(C#N)c(=O)n(N)c1N was read as CBX7 AlphaScr 0.16*.
`COc1ccc(CN2CC(C(=O)NC3CCCC3)CC2=O)cc1` (stereo not drawn) gave CBX7 AlphaScr 1.
`COc1ccc(-c2noc(N(C)CC(=O)Nc3ccccn3)n2)cc1` gave CBX7 AlphaScr 1.
Screening CC(CCc1ccccc1)NC(=O)c1ccc(NC2=NC3CS(=O)(=O)CC3S2)cc1 (stereo not drawn) returned CBX7 AlphaScr 0.93.
CCCn1c(C(C)NC(=O)CC)nc2ccccc21 (stereo not drawn) was read as CBX7 AlphaScr 1.1.
`CC(NC(=O)CN1C(=O)COc2ccc(S(=O)(=O)N3CCOCC3)cc21)c1ccc2c(c1)OCCO2` (stereo not drawn) gave CBX7 AlphaScr 1.
Cc1ccc(OCc2nc(C#N)c(N3CC(C)CC(C)C3)o2)cc1 (stereo not drawn) was read as CBX7 AlphaScr 0.53.

High-throughput results: PubChem, Bradner/Qi Labs at DFCI
